D1 antagonist – Antagonist of Human D 1 Dopamine Receptor: qHTS; HEK293 TREx D1 cells, calcium flux, dopamine EC80; hits give low values; actives 3.2% (n = 360,000); activity change, negative = inhibition, % at 10 µM; in the data active = activity change below about -30%; also: % is scaled to controls: 0 for no effect and ±100 for the full control effect
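After overnight tetracycline induction at 30 C, force-coupled D1 HEK293 cells took up a no-wash calcium dye at room temperature. Compounds were added and monitored 180 s, and the response to EC80 dopamine was then recorded.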
TRHR agonist – qHTS for Small Molecule Agonists and Allosteric Enhancers of Human TRH Receptor: Primary Screen for Agonists; TRHR cells, calcium flux fluo-8, FDSS agonist mode; actives 0.18% (n = 360,000); AID 493084, 2011; Thyrotropin-releasing hormone receptor (Homo sapiens), P34981; activation, % at 2 µM; also: 0% is about no effect
Target sequence (P34981 whole entry, looked up): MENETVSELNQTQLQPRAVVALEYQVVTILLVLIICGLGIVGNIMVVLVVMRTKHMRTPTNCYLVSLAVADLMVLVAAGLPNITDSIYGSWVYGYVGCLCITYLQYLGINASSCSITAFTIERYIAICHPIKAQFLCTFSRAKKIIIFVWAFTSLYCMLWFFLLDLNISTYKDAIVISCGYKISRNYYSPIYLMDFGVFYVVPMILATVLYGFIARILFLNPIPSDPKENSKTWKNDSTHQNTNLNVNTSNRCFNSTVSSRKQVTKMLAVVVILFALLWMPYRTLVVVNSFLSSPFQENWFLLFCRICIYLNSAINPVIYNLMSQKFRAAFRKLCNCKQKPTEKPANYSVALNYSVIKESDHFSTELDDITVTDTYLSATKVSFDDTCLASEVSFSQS
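TRHR-expressing cells, plated overnight in medium with 10% serum, were loaded with fluo-8 calcium dye at room temperature. After a 10 s baseline, library compound was pin-added and calcium release was recorded kinetically (ex 480/em 530) as agonist response.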
D1 PAM – Potentiators of Human D1 Dopamine Receptor: qHTS. HEK293 TREx D1 cells, calcium flux, dopamine EC20 potentiation. potentiation, % at 10 µM. actives 0.036% (n = 360,000); in the data active = potentiation above about 30%; also: 0% is about no effect
D1 ag – Allosteric Agonists of the Human D1 Dopamine Receptor: qHTS; D(1A) dopamine receptor (Homo sapiens), P21728; HEK293 T-REx D1 cells, calcium flux, agonist mode; activation, % at 2 µM; actives 1% (n = 360,000); also: 0% is about no effect
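Agonism was scored from calcium flux recorded over 180 s (1 read/s) after pintool compound addition, following a 10-cycle baseline. Cells were inducible force-coupled HEK293 TREx D1, plated overnight at 30 C and loaded with no-wash calcium dye.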
TRHR enhancer – qHTS for Small Molecule Agonists and Allosteric Enhancers of Human TRH Receptor: Primary Screen for Enhancers. Thyrotropin-releasing hormone receptor (Homo sapiens), P34981. TRHR cells, fluo-8 calcium fluorescence, EC20 TRH enhancement. enhancement, % at 2 µM. actives 0.66% (n = 360,000). AID 493056, 2011; in the data active = enhancement above about 30%; also: 0% is about no effect
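Enhancer read-out: after compound pinning and an initial kinetic agonist-mode read, an EC20 of TRH (10 nM final) was injected and fluo-8 calcium signal (Ex 480/Em 530) followed at 1 s/cycle for 100 cycles in TRHR-expressing cells.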
Numbers without * were called inactive; ! = a repeat was not active. An excerpt weighted towards active compounds, which were near 4.7% of everything screened. Rule as the data show it, unless noted: active = activation above about 30%; inactive = the rest.

For Cc1ccc(OCC(=O)Nc2ccc3nc(SCC(=O)N4CCOCC4)sc3c2)cc1C the results were D1 antagonist -8.1, TRHR agonist 0.0, D1 PAM -0.8, D1 ag 6.9 and TRHR enhancer 2.1.
For COc1cccc(-n2c(SCC(=O)Nc3ccc4c(c3)OCO4)nc3c([nH]c4ccccc43)c2=O)c1 the results were D1 antagonist 16.4, TRHR agonist 0.2, D1 PAM -3.1, D1 ag 2.2 and TRHR enhancer 1.8.
For COc1ccc(NC(=S)Nc2ccc3nccnc3c2)cc1 the results were D1 antagonist -33.8*, TRHR agonist 1.0, D1 PAM -5.4, D1 ag 3.2 and TRHR enhancer 4.7.
For COc1cccc(-c2noc(COc3cccc(C)c3C)n2)c1 the results were D1 antagonist 3.7, TRHR agonist 1.6, D1 PAM -1.4, D1 ag 24.6 and TRHR enhancer 5.5.
Screening N#C/C(=C\c1ccc(O)cc1)c1nc2ccccc2o1 returned D1 antagonist -17.7, TRHR agonist 5.6, D1 PAM -2.5, D1 ag 21.1 and TRHR enhancer -3.3.
Cc1cc(C)c(NC(=O)Cn2nnc(C(=O)Nc3ccc(F)cc3F)c2N)c(C)c1 was read as D1 antagonist -68.5*!, TRHR agonist 2.7, D1 PAM 0.4, D1 ag 2.5 and TRHR enhancer 6.6.
`N=c1c2c(-c3ccccc3)c(-c3ccccc3)n(Cc3ccccc3)c2ncn1CCO` gave D1 antagonist 56.1, TRHR agonist -0.3, D1 PAM 45.6*, D1 ag 218.1* and TRHR enhancer 4.0.
`COc1ccc(CCNC(=O)CSc2cc(=O)n(C)c3ccccc23)cc1OC` gave D1 antagonist -13.5, TRHR agonist -1.0, D1 PAM 2.2, D1 ag -0.7 and TRHR enhancer 1.4.
Cn1c(=O)c2c(nc(SCC(=O)NCc3ccc4c(c3)OCO4)n2Cc2ccc(F)cc2)n(C)c1=O was read as D1 antagonist -36.8*, TRHR agonist -0.3, D1 PAM -21.9, D1 ag -0.1 and TRHR enhancer -7.2.
Screening CC12CN3CC(c4ccccc4)(CN(C1)C3c1ccc(Cl)cc1)C2=O (configuration not stated) returned D1 antagonist 2.3, TRHR agonist 0.7, D1 PAM -0.1, D1 ag 0.3 and TRHR enhancer 3.5.
`Cc1nnc(N2C(=O)C(O)=C(C(=O)c3ccco3)C2c2ccc(C(C)C)cc2)s1` (configuration not stated) gave D1 antagonist -2.7, TRHR agonist 15.5, D1 PAM -2.2, D1 ag 51.2* and TRHR enhancer -1.5.
`NS(=O)(=O)c1ccc(NC(=O)CSc2nc3ccccc3[nH]2)cc1` gave D1 antagonist -84.4*, TRHR agonist -0.1, D1 PAM -15.2, D1 ag 3.3 and TRHR enhancer 4.1.
Screening N#Cc1nc(NC2CCCC2)c2ncn(-c3cc(F)cc(F)c3)c2n1 returned D1 antagonist 5.2, TRHR agonist 1.1, D1 PAM -2.2, D1 ag -0.1 and TRHR enhancer -2.8.
Screening COc1ccc(NC(=O)CCC(=O)N/N=C/c2ccncc2)cc1 returned D1 antagonist -64.0*, TRHR agonist 0.9, D1 PAM -5.0, D1 ag 1.7 and TRHR enhancer 0.5.
`CN(CCOc1ccc(Cl)cc1)C(=O)c1ccc(S(=O)(=O)N2CCOCC2)cc1` gave D1 antagonist -39.0*, TRHR agonist -0.3, D1 PAM -1.2, D1 ag 22.1 and TRHR enhancer 0.1.
Screening COc1ccc(/C=N/NC(=O)c2cccc([N+](=O)[O-])c2)cc1OC(=O)c1ccccc1 returned D1 antagonist -9.1, TRHR agonist 0.4, D1 PAM -5.0, D1 ag -2.4 and TRHR enhancer -1.2.
For COc1ccc(CC(=O)Oc2ccccc2C)cc1 the results were D1 antagonist -0.9, TRHR agonist -1.6, D1 PAM -5.5, D1 ag 6.7 and TRHR enhancer -0.3.
COc1cccc(-n2c(SCC(N)=O)nc3c([nH]c4ccccc43)c2=O)c1 was read as D1 antagonist -11.4, TRHR agonist -0.4, D1 PAM -4.9, D1 ag 4.5 and TRHR enhancer 37.1*.
`Cc1occc1-c1nnc(SCC(=O)Nc2ccccn2)o1` gave D1 antagonist 3.1, TRHR agonist -0.1, D1 PAM 1.0, D1 ag 8.6 and TRHR enhancer 38.8*.
`CC(=O)c1ccc(NC(=O)CSc2nnc(Cn3cnc4ccccc43)o2)cc1` gave D1 antagonist -1.7, TRHR agonist -0.6, D1 PAM -1.6, D1 ag 0.1 and TRHR enhancer -2.8.
For COc1ccc(C(=O)NNC(=O)C2CCCO2)cc1 (configuration not stated) the results were D1 antagonist -31.2*, TRHR agonist -0.6, D1 PAM -3.0, D1 ag 0.3 and TRHR enhancer -1.8.
For COc1ccc(-c2c(C)c3ccc(O)c(CN4CCCC4)c3oc2=O)cc1 the results were D1 antagonist 27.6, TRHR agonist -0.3, D1 PAM -3.7, D1 ag 0.8 and TRHR enhancer -5.9.
`Cc1noc(Cn2c(=O)c3cc4c(cc3n(CC(=O)Nc3ccccc3F)c2=O)OCO4)n1` gave D1 antagonist -2.4, TRHR agonist 0.2, D1 PAM -0.4, D1 ag 0.1 and TRHR enhancer -3.5.
For Cc1ccc2[nH]c(=O)c3cc(C(=O)N(CCCOC(C)C)Cc4ccco4)sc3c2c1 the results were D1 antagonist 4.4, TRHR agonist 1.6, D1 PAM -2.2, D1 ag 0.7 and TRHR enhancer 41.6*!.
Screening Cc1cccc(N2CCN(CCNC(=O)Nc3ccc(Cl)cc3)CC2)c1C returned D1 antagonist -33.1*, TRHR agonist 2.8, D1 PAM -2.9, D1 ag 30.1* and TRHR enhancer 4.0.
For Cc1nnsc1-c1onc(C)c1C(=O)Nc1cc(Cl)cc(Cl)c1 the results were D1 antagonist -34.5*, TRHR agonist 0.4, D1 PAM -11.8, D1 ag 9.2 and TRHR enhancer -9.2.
Screening CCOc1cc(/C=N\NC(=O)c2ccc(NC(=O)CC)cc2)ccc1OC(=O)c1ccccc1 returned D1 antagonist -57.3*, TRHR agonist 0.3, D1 PAM -11.0, D1 ag 4.8 and TRHR enhancer 4.4.
COC(=O)c1scc(-c2ccc(C)cc2)c1S(=O)(=O)Nc1ccc(F)cc1F was read as D1 antagonist -15.8, TRHR agonist -0.3, D1 PAM -3.5, D1 ag -0.6 and TRHR enhancer -2.9.
